Compound activity: PubChem BioAssay, University of Pittsburgh Molecular Library Screening Center
The full list was thinned out, with hits kept by preference.
HIV RNase H inh-1: blocks HIV-1 RNase H cleavage of RNA/DNA duplex; P04585; RT-RNase H RNA/DNA duplex cleavage, fluorescence; inhibition, % at 10 µM; actives 1.9% (n = 65,000); in the data active = inhibition above about 50%
HIV RNase H inh-2: confirmation of HIV-1 reverse transcriptase RNase H inhibitors. inhibition, % at 10 µM. actives 39% (n = 1,000). shares compounds with HIV RNase H inh-1. Recombinant RT RNase H, fluorescent RNA/DNA duplex cleavage; in the data active = inhibition above about 48%; inconclusive = no clear call, values can overlap the other calls
Active calls of the source: *.

`Cc1nn(Cc2ccccc2)c(C)c1NC(=O)CSc1nnc(-c2cc(Cl)ccc2O)n1C` gave HIV RNase H inh-1 8.
O=C(COC(=O)c1ccco1)Nc1ccccc1 was read as HIV RNase H inh-1 -2.
For Cc1ccc(C)c(N2CCN(C(=O)c3cc(S(=O)(=O)N4CCOCC4)ccc3F)CC2)c1 the results were HIV RNase H inh-1 -5.
Cc1cccc2nc(C(F)(F)F)nc(=O)n12 was read as HIV RNase H inh-1 1.
CCOC(=O)c1sc(NC(=O)CSc2nc(-c3ccco3)cc(C(F)(F)F)n2)c(C#N)c1C was read as HIV RNase H inh-1 76* and HIV RNase H inh-2 inconclusive.
CCOC(=O)N1CCN(c2nc3ccccc3nc2C(C#N)S(=O)(=O)c2ccc(C)cc2)CC1 (centres undefined) was read as HIV RNase H inh-1 17.
Cn1c(SCC(=O)Nc2nccs2)nnc1-c1ccncc1 was read as HIV RNase H inh-1 8.
For CCc1nnc(NC(=O)CSc2nc(-c3ccc(OC)cc3)ns2)s1 the results were HIV RNase H inh-1 30.
For Cc1ccc(C(C)NC(=O)c2ccco2)cc1C (centres undefined) the results were HIV RNase H inh-1 -9.
Screening Cc1nn2c(=O)nc3sc4c(c3c2[nH]c1=O)CCCC4 returned HIV RNase H inh-1 -8.
CCN(C(=O)Cc1cccs1)c1nnc(-c2cc(OC)c(OC)c(OC)c2)s1 was read as HIV RNase H inh-1 -20.
`CCN(CC)S(=O)(=O)c1ccc2oc(SCC3CN=C(c4ccc(OC)cc4)S3)nc2c1` (centres undefined) gave HIV RNase H inh-1 59* and HIV RNase H inh-2 6.
Screening Cc1cc(/N=C/C=C2\N(C)c3ccccc3C2(C)C)n(CCC#N)n1 returned HIV RNase H inh-1 -22.
Screening CC(=O)N1CCc2cc(S(=O)(=O)NCCC3=CCCCC3)ccc21 returned HIV RNase H inh-1 -2.
Screening O=C(CSc1nnc(-c2ccccc2Br)o1)N1CCN(C(=O)c2ccco2)CC1 returned HIV RNase H inh-1 2.
`Cc1[nH]c2ccc(-c3nnc(SCC(=O)c4ccc(F)cc4)o3)cc2c1C` gave HIV RNase H inh-1 79* and HIV RNase H inh-2 inconclusive.
For CCCn1c(=O)c(C(=O)Nc2nnc(C)s2)c(O)c2ccccc21 the results were HIV RNase H inh-1 -23.
CCCCn1c(=O)c(C(=O)NCc2ccncc2)c(O)c2ccccc21 was read as HIV RNase H inh-1 8.
`COc1ccc(N(Cc2cc(=O)[nH]c3ccccc23)C(=O)c2ccco2)cc1` gave HIV RNase H inh-1 9.
For Cc1ccccc1C(=O)c1ccc2c(c1)n(C)c(=O)n2C the results were HIV RNase H inh-1 -9.
O=C1C=C(NCc2ccccc2)C2(CCCCC2)O1 was read as HIV RNase H inh-1 -5.
CCOC(=O)c1ccccc1NC(=O)CSc1nc2ccccc2n1CC(=O)N1CCCC1 was read as HIV RNase H inh-1 -9.
`N[C@@H](C(=O)N[C@@H]1C(=O)N2C(C(=O)O)=C(Cl)CS[C@H]12)c1ccccc1` gave HIV RNase H inh-1 59* and HIV RNase H inh-2 33.
For O=S(=O)(c1ccc2c(c1)OCCO2)N1CCC(n2nnc3cc(F)ccc32)CC1 the results were HIV RNase H inh-1 -2.
Screening O=C(Nc1nnc(COc2ccccc2)s1)c1ccco1 returned HIV RNase H inh-1 -8.
Screening CCOc1ccc(C2CC(c3ccc(F)cc3)n3ncnc3N2)cc1 (centres undefined) returned HIV RNase H inh-1 0.
Oc1ccc(-c2nc(-c3ccc(O)c(O)c3)cs2)cc1 was read as HIV RNase H inh-1 100* and HIV RNase H inh-2 83*.
`Cc1cc(/C=N/n2cnnc2)c(C)n1-c1cccc(Cl)c1` gave HIV RNase H inh-1 -85.
O=C(O)c1cc(-c2ccco2)nc2ccccc12 was read as HIV RNase H inh-1 81* and HIV RNase H inh-2 31.
`Cc1ccc(-n2c(=O)[nH]c3c(C(N)=O)nc(CC(C)C)nc32)cc1` gave HIV RNase H inh-1 1.
COC(=O)CCC(=O)Nc1ccc(Br)cc1 was read as HIV RNase H inh-1 10.
Screening c1ccc(-c2nn3c(C4CCCCC4)nnc3s2)cc1 returned HIV RNase H inh-1 -6.
`O=C(c1nc(-c2ccccc2)n(-c2ccccc2)n1)N1CCCCCC1` gave HIV RNase H inh-1 -5.
Screening CC(C)C(c1nnnn1C(C)(C)C)N1CCN(c2cccc(Cl)c2)CC1 (centres undefined) returned HIV RNase H inh-1 1.
Screening CC(C)c1cc(C(=O)N2CCN(C(c3ccccc3)c3ccccc3)CC2)no1 returned HIV RNase H inh-1 74* and HIV RNase H inh-2 50.
`CCOc1cc2[nH]c(=O)n(CCCCC(=O)NC3CCCCCC3)c(=O)c2cc1OCC` gave HIV RNase H inh-1 -5.
N#CC(C(=O)NC1CCCCC1)c1nc2ccccc2nc1N1CCCCC1 (centres undefined) was read as HIV RNase H inh-1 -1.
For CCC(C)NC(=O)c1c(C)cc(=O)oc1C (centres undefined) the results were HIV RNase H inh-1 10.
